Results from PubChem BioAssay (Tox21).
Inconclusive results are not listed. Activity calls are given as the source filed them. Unless noted, calls follow the shape of the dose curve; as a rule, active = well fitted curve in the direction sought with a large enough effect in the repeat runs; inconclusive = weak or mixed curves; inactive = no such curve, though single readings can be large; an effect the other way counts as inactive or inconclusive.

How the values were obtained:
[1] = qHTS assay to identify small molecule agonists of the androgen receptor (AR) signaling pathway in the presence of an antagonist - cell viability counter screen (AID 1259379);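 also: MDA-kb2 human breast cancer cells carrying an MMTV luciferase reporter; series mostly up to about 92 µM; nearly all actives have a fitted effect of over 25% in size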
Summary of the method: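 Cytotoxicity counter-screen run in the same wells as the nilutamide-challenged (3.0 µM final) AR agonist assay in MDA-kb2 cells. Compounds tested at 15 concentrations for 16 h, 37 °C without CO2; CellTiter-Fluor fluorescence read.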

[2] = qHTS assay to identify small molecule agonists of the estrogen receptor beta (ER-beta) signaling pathway - cell viability counter screen (AID 1259380); also: nearly all actives have a fitted effect of over 30% in size
Summary of the method: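 Cell viability counter screen: CellTiter-Glo luminescence (30 min, room temperature) measured in the same wells as the beta-lactamase readout, after 16 hr compound exposure at 37C of ER-beta-bla HEK293T cells in 2% charcoal-stripped FBS medium.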

[3] = target: Estrogen receptor (Homo sapiens) (UniProt P03372); experiment: qHTS assay to identify small molecule agonists of the estrogen receptor alpha (ER-alpha) signaling pathway in the presence of an antagonist (AID 1259383; calls by dose curve; also: top concentration of the series differs between compounds; nearly all actives have a fitted effect of over 15% in size)
Summary of the method: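 Agonist-mode confirmation run in the presence of 10.0nM (final) ICI-182,780 antagonist. The reporter was ERE-driven luciferase in VM7Luc4E2 cells, grown in charcoal-stripped serum. Cells were exposed to 15-concentration compound series for 22hr, then ONE-Glo luminescence was read.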

[4] = qHTS assay to identify small molecule agonists or antagonists of the thyroid stimulating hormone receptor (TSHR) signaling pathway - wild type cell line counter screen (AID 1259384; calls by dose curve)
Summary of the method: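 Wild-type Hek293 cells, 800/well, 18 h at 37C, then compound with Ro20-1724 for 30 min RT. cAMP by HTRF (cAMP-d2/anti-cAMP cryptate), 1 h RT, fluorescence read. 15 concentrations, triplicates.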

[5] = target: Thyrotropin receptor (Homo sapiens) (UniProt P16473); experiment: qHTS assay to identify small molecule antagonists of the thyroid stimulating hormone receptor (TSHR) signaling pathway (AID 1259385; calls by dose curve; also: nearly all actives have a fitted effect of over 20% in size)
Summary of the method: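 TSHR-HEK293 cells (800/well) plated 18 h, then compounds with Ro20-1724 and TSH at 1.5 ng/mL final, 30 min at room temperature. cAMP quantified by HTRF (cAMP-d2/anti-cAMP-cryptate, 1 h); 15 concentrations in triplicate.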

[6] = qHTS assay to identify small molecule agonists of the estrogen receptor alpha (ER-alpha) signaling pathway in the presence of an antagonist - cell viability counter screen (AID 1259386); also: series mostly up to about 92 µM; nearly all actives have a fitted effect of over 30% in size
Summary of the method: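 Compounds tested at 15 concentrations for 22 h at 37C alongside 10.0nM (final) ICI-182,780 antagonist, in VM7Luc4E2 cells grown in phenol red-free, charcoal-stripped medium. Viability read by CellTiter-Fluor fluorescence after 1 h reagent incubation.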

[7] = qHTS assay to identify small molecule antagonists of the progesterone receptor (PR) signaling pathway - cell viability counter screen (AID 1346798); also: series mostly up to about 92 µM; nearly all actives have a fitted effect of over 50% in size
Summary of the method: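 PR-UAS-bla HEK293T cells, 3,000/well in 2% charcoal-stripped FBS medium, dosed with compounds plus R5020 agonist and incubated 16 h at 37C. Viability then measured in the same wells by CellTiter-Glo luminescence after 30 min at RT.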

[8] = qHTS assay to identify small molecule agonists of the progesterone receptor (PR) signaling pathway - cell viability counter screen (AID 1346799; calls by dose curve; also: nearly all actives have a fitted effect of over 45% in size)
Summary of the method: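 Counter screen in the PR-UAS-bla HEK293T wells (2% charcoal-stripped FBS, 16 h compound exposure at 37 C) after the bla read. CellTiter-Glo added, 30 min at room temperature, luminescence read as cell viability.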

[9] = qHTS assay to identify small molecule agonists of the TGF-beta/Smad signaling pathway - cell viability counter screen (AID 1346829); also: top concentration of the series differs between compounds; nearly all actives have a fitted effect of over 45% in size
Summary of the method: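 CellTiter-Glo luminescence readout; SBE-bla HEK 293T cells, overnight plating, compound 5 hr at 37 C/5% CO2, then bla substrate 2 hr RT, then CellTiter-Glo 30 min RT.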

[10] = qHTS assay to identify small molecule agonists of the TGF-beta/Smad signaling pathway (AID 1346859; active = well fitted activation curve with a large enough effect in the signal ratio in the repeat runs, not every such curve was filed as active; the % refers to the signal ratio; also: series mostly up to about 77 µM)
Summary of the method: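 SBE-bla HEK293T cells plated overnight, then compound exposure for 5 h at 37 C. Beta-lactamase reporter read with LiveBLAzer B/G FRET substrate after 2 h at room temperature, fluorescence at 405 nm excitation, 460/530 nm emission.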

[11] = target: Thyrotropin-releasing hormone receptor (Homo sapiens) (UniProt P34981); experiment: qHTS assay to identify small molecule antagonists of the thyrotropin-releasing hormone receptor (TRHR) signaling pathway (AID 1346877; active = well fitted inhibition curve with a large enough effect in the repeat runs, not every such curve was filed as active; also: series mostly up to about 51 µM)
Summary of the method: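 Antagonist mode: after a 5 min room-temperature compound exposure, cells were stimulated with 1 nM (final) TRH. Dye-loaded TRHR-HEK293 cells were used, and calcium-dependent fluorescence was followed for 3 min, with 15-point titrations run in triplicate.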

[12] = target: Thyrotropin-releasing hormone receptor (Homo sapiens) (UniProt P34981); experiment: qHTS assay to identify small molecule agonists of the thyrotropin-releasing hormone receptor (TRHR) signaling pathway (AID 1346891; calls by dose curve; also: series mostly up to about 58 µM)
Summary of the method: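 HEK293 cells expressing TRHR plated 18 h at 37 C/5% CO2, calcium dye-loaded 2 h at 37 C, then compound added (agonist mode); kinetic calcium fluorescence read 3 min at 1 s intervals; 15 concentrations in triplicate.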

[13] = Human pregnane X receptor (PXR) small molecule agonists, qHTS cell viability counter screen (AID 1346977); also: nearly all actives have a fitted effect of over 50% in size
Summary of the method: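 PXR-Luc HepG2 cells (2,000/well, 5% charcoal-stripped FBS) preincubated 5 hr, then exposed to compounds 24 hr at 37 C. Viability read in the same wells by CellTiter-Fluor fluorescence, reagent added at 23 hr, 1 hr incubation.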

[14] = target: Progesterone receptor (Homo sapiens) (UniProt P06401); experiment: qHTS assay to identify small molecule agonists of the progesterone receptor (PR) signaling pathway (AID 1346784; calls by dose curve; also: nearly all actives have a fitted effect of over 30% in size)
Summary of the method: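 PR-UAS-bla HEK 293T cells (beta-lactamase reporter under UAS) in 2% charcoal-stripped FBS, dosed with 23 nL compound after 6 hr, incubated 16hr at 37C. LiveBLAzer B/G FRET substrate added, fluorescence read after 2 hours.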

[15] = target: Progesterone receptor (Homo sapiens) (UniProt P06401); experiment: qHTS assay to identify small molecule antagonists of the progesterone receptor (PR) signaling pathway (AID 1346795; active = well fitted inhibition curve with a large enough effect in the signal ratio in the repeat runs, not every such curve was filed as active; the % refers to the signal ratio)
Summary of the method: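 PR-UAS-bla HEK293T cells with beta-lactamase reporter under UAS control, in 2% charcoal-stripped FBS, treated with compounds plus 1 nM promegestone (R5020, final) for 16 hr at 37C. Read-out: FRET beta-lactamase substrate fluorescence after 2 hr at room temperature.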

[16] = qHTS assay to identify small molecule antagonists of the TGF-beta/Smad signaling pathway - cell viability counter screen (AID 1346824); also: nearly all actives have a fitted effect of over 50% in size
Summary of the method: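 SBE-bla HEK 293T cells, incubated overnight, then compound plus 0.25 ng/mL TGF-beta1 (stock added) for 5 hr at 37 C. Viability was read in the same wells by CellTiter-Glo luminescence after 30 min at room temperature.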

[17] = qHTS assay to identify small molecule antagonists of the estrogen receptor beta (ER-beta) signaling pathway - cell viability counter screen (AID 1259382);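 also: HEK293T cells carrying ER-beta-UAS-bla reporter stimulated with estradiol; series mostly up to about 92 µM; nearly all actives have a fitted effect of over 55% in size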
Summary of the method: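 Cytotoxicity was measured in the same wells by CellTiter-Glo luminescence after 30 min at room temperature. Cells were ER-beta-bla HEK293T in charcoal-stripped serum, given compound together with 1 nM E2 and incubated 16 h at 37C.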
% is scaled to controls: 0 for no effect and ±100 for the full control effect.

Sequence of Progesterone receptor (Homo sapiens) (P06401 whole entry, looked up): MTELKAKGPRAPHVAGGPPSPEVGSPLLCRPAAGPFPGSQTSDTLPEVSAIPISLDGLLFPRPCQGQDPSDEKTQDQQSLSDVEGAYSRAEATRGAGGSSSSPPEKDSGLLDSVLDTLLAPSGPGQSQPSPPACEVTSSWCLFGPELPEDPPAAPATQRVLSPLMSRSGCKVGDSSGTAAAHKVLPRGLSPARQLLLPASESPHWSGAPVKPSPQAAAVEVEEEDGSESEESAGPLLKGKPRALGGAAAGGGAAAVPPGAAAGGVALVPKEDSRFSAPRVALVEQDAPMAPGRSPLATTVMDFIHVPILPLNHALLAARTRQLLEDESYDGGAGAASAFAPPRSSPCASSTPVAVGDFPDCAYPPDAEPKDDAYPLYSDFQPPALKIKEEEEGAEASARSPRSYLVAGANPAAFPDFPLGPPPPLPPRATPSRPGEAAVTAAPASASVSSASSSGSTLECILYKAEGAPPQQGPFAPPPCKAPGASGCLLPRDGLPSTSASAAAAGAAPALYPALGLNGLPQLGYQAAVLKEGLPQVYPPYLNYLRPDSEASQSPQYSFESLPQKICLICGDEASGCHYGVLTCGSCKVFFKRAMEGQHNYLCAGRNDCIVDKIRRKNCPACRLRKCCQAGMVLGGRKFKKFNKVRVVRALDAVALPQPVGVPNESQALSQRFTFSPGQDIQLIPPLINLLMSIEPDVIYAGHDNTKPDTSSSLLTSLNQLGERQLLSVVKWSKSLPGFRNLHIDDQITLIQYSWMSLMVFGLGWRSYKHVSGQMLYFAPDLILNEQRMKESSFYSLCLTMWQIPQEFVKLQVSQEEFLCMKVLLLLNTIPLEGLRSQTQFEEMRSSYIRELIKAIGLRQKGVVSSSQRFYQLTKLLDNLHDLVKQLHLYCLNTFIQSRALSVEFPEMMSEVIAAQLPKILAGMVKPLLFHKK
Sequence of Thyrotropin-releasing hormone receptor (Homo sapiens) (P34981 whole entry, looked up): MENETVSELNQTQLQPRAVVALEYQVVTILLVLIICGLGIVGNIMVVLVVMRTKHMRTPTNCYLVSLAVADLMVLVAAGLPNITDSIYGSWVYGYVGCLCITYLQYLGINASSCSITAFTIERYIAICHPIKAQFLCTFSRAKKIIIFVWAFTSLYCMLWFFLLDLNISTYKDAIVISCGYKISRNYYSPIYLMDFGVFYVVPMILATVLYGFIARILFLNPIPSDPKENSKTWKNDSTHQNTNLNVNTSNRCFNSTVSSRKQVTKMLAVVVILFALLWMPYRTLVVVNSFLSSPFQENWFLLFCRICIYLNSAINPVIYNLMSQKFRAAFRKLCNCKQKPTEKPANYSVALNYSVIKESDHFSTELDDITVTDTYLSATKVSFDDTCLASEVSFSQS
Sequence of Estrogen receptor (Homo sapiens) (P03372 whole entry, looked up): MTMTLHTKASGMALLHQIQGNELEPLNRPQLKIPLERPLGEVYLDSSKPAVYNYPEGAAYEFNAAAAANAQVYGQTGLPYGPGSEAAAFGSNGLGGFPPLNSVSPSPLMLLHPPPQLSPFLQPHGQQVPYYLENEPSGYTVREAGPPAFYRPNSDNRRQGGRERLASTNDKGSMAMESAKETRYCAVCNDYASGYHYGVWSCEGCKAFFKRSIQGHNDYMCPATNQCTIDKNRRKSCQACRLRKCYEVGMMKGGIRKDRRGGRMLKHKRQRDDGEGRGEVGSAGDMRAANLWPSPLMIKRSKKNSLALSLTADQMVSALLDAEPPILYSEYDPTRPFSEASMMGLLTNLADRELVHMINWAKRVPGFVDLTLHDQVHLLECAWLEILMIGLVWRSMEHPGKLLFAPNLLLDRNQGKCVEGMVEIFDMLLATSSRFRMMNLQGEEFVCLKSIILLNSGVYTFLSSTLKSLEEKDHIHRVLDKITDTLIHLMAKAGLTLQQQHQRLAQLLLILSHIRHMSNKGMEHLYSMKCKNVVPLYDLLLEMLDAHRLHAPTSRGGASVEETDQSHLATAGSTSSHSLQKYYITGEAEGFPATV
Sequence of Thyrotropin receptor (Homo sapiens) (P16473 whole entry, looked up): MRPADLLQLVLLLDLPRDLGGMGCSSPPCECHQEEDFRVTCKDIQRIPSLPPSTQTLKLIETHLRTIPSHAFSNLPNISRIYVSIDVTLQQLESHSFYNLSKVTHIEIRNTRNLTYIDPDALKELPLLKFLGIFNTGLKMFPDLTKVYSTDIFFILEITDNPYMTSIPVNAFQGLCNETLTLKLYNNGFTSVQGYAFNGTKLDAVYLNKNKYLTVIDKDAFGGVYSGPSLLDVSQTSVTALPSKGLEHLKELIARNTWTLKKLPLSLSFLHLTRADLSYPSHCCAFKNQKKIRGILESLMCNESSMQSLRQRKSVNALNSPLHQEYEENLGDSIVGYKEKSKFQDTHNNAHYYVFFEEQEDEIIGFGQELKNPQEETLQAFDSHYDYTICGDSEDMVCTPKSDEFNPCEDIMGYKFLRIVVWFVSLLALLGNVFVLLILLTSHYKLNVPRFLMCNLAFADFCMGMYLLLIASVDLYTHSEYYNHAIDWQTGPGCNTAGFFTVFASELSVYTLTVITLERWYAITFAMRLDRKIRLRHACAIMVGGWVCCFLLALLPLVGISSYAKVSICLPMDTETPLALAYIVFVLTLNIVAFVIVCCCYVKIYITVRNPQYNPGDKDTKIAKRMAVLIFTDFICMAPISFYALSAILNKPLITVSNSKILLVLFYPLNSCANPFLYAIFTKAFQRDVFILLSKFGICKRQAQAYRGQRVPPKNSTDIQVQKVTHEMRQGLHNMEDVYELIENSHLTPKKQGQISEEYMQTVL

CCCCCCCCCCCCCCC(=O)O
inactive: Potency [1] | Potency [2] | outcome [3] | outcome [4] | outcome [5] | Potency [6] | Potency [7] | Potency [8] | outcome [9] | outcome [10] | outcome [11] | Potency [12] | Potency [13]

CC(C)(C#N)Nc1nc(Cl)nc(NC2CC2)n1
inactive: Potency [1] | outcome [4] | outcome [5] | Potency [6] | Potency [14] | Potency [15] | Potency [7] | Potency [8] | outcome [16] | outcome [9] | outcome [10] | outcome [11] | Potency [12] | Potency [13]

CC(C)[C@H]1CC[C@@H](C)CC1=O
inactive: Potency [1] | Potency [2] | outcome [17] | outcome [4] | Potency [6] | Potency [14] | Potency [15] | Potency [8] | outcome [9] | outcome [10] | Potency [13]

CC(C)=CCC/C(C)=C/C#N
inactive: Potency [1] | outcome [17] | outcome [3] | outcome [4] | outcome [5] | Potency [6] | Potency [14] | Potency [15] | Potency [7] | Potency [8] | outcome [16] | outcome [9] | outcome [10] | Potency [12]

[Ca+2]
inactive: Potency [1] | Potency [2] | outcome [17] | outcome [4] | Potency [6] | Potency [14] | Potency [15] | Potency [7] | outcome [16] | outcome [9] | outcome [10] | Potency [13]

C[N+](C)(C)CCCCCCCCCC[N+](C)(C)C
inactive: Potency [1] | outcome [17] | outcome [3] | outcome [4] | outcome [5] | Potency [6] | Potency [7] | Potency [8] | outcome [16] | outcome [9] | outcome [10]

CCN(CC#N)c1cccc(C)c1
inactive: Potency [1] | Potency [2] | outcome [3] | Potency [6] | Potency [14] | Potency [15] | Potency [7] | Potency [8] | outcome [16] | outcome [9] | outcome [10] | Potency [13]

CO[C@@]1(NC(=O)C(C(=O)O)c2ccc(O)cc2)C(=O)N2C(C(=O)O)=C(CSc3nnnn3C)CO[C@@H]21 (stereo not given in full)
inactive: Potency [1] | Potency [2] | outcome [3] | outcome [4] | Potency [6] | Potency [15] | Potency [7] | Potency [8] | outcome [9] | outcome [10] | outcome [11] | Potency [12] | Potency [13]

CC[N+](C)(CC)CCOC(=O)C1c2ccccc2Oc2ccccc21
inactive: Potency [1] | Potency [2] | outcome [17] | outcome [4] | Potency [6] | Potency [14] | Potency [15] | Potency [7] | Potency [8] | outcome [16] | outcome [9] | outcome [10] | outcome [11] | Potency [12] | Potency [13]

CC(C)C[C@@H](N)C(=O)O
inactive: activity change, negative = cytotoxicity [1] 0.366% [at 19 µM] | activity change, negative = cytotoxicity [2] 2.37% [at 19 µM] | activity change, negative = cytotoxicity [17] 1.92% [at 19 µM] | cAMP activity change [4] 1.68% [at 18.9 µM] | activity change, negative = inhibition [5] 2.7% [at 19 µM] | activity change, negative = cytotoxicity [6] 2.39% [at 19 µM] | activation [14] -1.5% [at 19 µM] | activity change, negative = inhibition [15] 12.3% [at 18.9 µM] | activity change, negative = cytotoxicity [7] -9.21% [at 18.9 µM] | activity change, negative = cytotoxicity [8] -1.58% [at 19 µM] | activity change, negative = cytotoxicity [9] 15.2% [at 15.8 µM] | activation [10] 0.277% [at 15.8 µM] | activity, negative = inhibition [11] -3.99% [at 10.5 µM] | activation [12] -0.187% [at 11.8 µM] | activity change, negative = cytotoxicity [13] 28.2% [at 19 µM]
